Hits are enriched below; roughly 1.4% of the tested compounds scored in any of these assays.
Rango release inh – inhibitors of RanGTP-induced Rango-importin beta complex dissociation | Biochemical FRET Rango-importin beta, RanGTP-induced dissociation | O95149+P62826 | AID 540253 | actives 0.071% (n = 340,000) | Potency, µM (titrated, usually from 46.1 µM); also: nearly all actives have a fitted effect of over 45% in size
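Rango FRET biosensor (snurportin-1 IBB flanked by N-terminal EYFP and C-terminal CFP10) at 0.1 uM, with 0.25 uM importin beta in PBS, 1mM DTT, 0.02% Tween-20, 0.1% BSA. 0.6 uM Ran, 2mM GTP and 0.2 uM RCC1 were then added for 45 min at room temperature. Inhibition read as loss of FRET rise.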
CCT modulator – modulators of cytosolic chaperonin (CCT/TRiC) activity; purified chaperonin ATPase assay, HTRF ADP detection, 30 min; AID 651819; activity change, % (test concentration not listed), hits read low; actives 0.3% (n = 360,000); in the data active = activity change below about -30%
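Enzyme 40 or 20 nM (batch-dependent) in Tris pH 7.4/KCl/MgCl2/DTT; cpd 76 uM single point; ATP 10 uM; 30 min 37 °C; Transcreener ADP HTRF detection, 30 min RT; ratio 665/615.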
KCNH2 3.1 inh – blocks the human KCNH2 3.1 channel isoform. U2OS KCNH2 3.1, thallium flux FluxOr; hits give low values. activity change, % (tested at about 1.8 µM). actives 0.95% (n = 340,000);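 active = maximum activity change below -70%; inconclusive = maximum activity change from -70% to -50%; inactive = maximum activity change above -50%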;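 also: thallium influx rate constant from kinetic fluorescence after stimulation buffer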
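FluxOr-based Tl+ influx in U2OS cells transduced with KCNH2 3.1 virus; rate constants normalized to DMSO controls.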
MmCpn inh – inhibitors of Methanococcus maripaludis chaperonin TRiC (MmCpn); AID 504842; actives 0.031% (n = 330,000); Potency, µM (top dose mostly 76.9 µM), usual class: inhibitors; purified Mm-Cpn ATPase, ADP Transcreener TR-FRET; active = well fitted inhibition curve with a large enough effect; inconclusive = small, poorly fitted or top-dose-only effect; also: nearly all actives have a fitted effect of over 80% in size
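Inhibition of chaperonin ATP hydrolysis is measured as reduced ADP production, detected by competitive TR-FRET in which signal falls with ADP. Final enzyme 25 nM and ATP 10 uM, reacted 30 min at 37°C.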
KCNH2 WT inh – inhibitors of human wildtype KCNH2 potassium channel; Q12809; U2OS, BacMam KCNH2, thallium flux FluxOr; hits give low values; actives 0.37% (n = 340,000); activity change, % at 1.84 µM; AID 720551;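 active = maximum activity change below -70%; inconclusive = maximum activity change between -70% and -50%; inactive = maximum activity change above -50%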
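U2OS cells transduced with wild-type KCNH2 virus are loaded with FluxOr dye for 45 min, and thallium flux is measured in kinetic reads before and after stimulation buffer. Rate constants are normalized to DMSO controls.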
Rango-impB inh – prevents formation of the Rango-importin beta complex | Rango CFP/YFP FRET sensor + importin beta, 45 min | Potency, µM (series often up to 92.2 µM) | actives 0.031% (n = 340,000); also: nearly all actives have a fitted effect of over 15% in size
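FRET biosensor (snurportin 1 IBB flanked by EYFP and cerulean), 50 nM, with compound 5 min, then 0.125 microM importin beta in PBS, 1 mM DTT, 0.02% Tween-20, 0.1% BSA. CFP/YFP ratio read after 45 min at room temperature; pre-read flags interference.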
Of the large screens only hits and unclear results are named; the others gave an inactive call. Unless noted, calls follow the shape of the full dose curve.

O=C(NN1CC(C(=O)OCc2ccccc2F)CC1=O)c1ccccc1 (centres undefined)	MmCpn inh inconclusive
CC1(C)c2[nH]c3ccccc3c2C[C@@H]2C(=O)N(Cc3ccccc3Cl)C(=O)N21	Rango release inh 12µM, Rango-impB inh inconclusive (no result: CCT modulator, KCNH2 3.1 inh, MmCpn inh, KCNH2 WT inh)
CC(C)n1cc(/C=C2\NC(=O)N(c3cccc(Cl)c3)C2=O)c2ccccc21	Rango release inh inconclusive, Rango-impB inh inconclusive
O=C(N1CCOCC1)N(Cc1cccs1)C1CCCC1	Rango release inh inconclusive, KCNH2 3.1 inh -80
COc1ccccc1C(=O)Oc1ccc2ccc(=O)oc2c1	Rango release inh inconclusive, Rango-impB inh inconclusive
O=C(NCCN1CCOCC1)c1ccccc1N1C(=O)[C@@H]2Cc3c([nH]c4ccccc34)C(c3ccccc3)N2C1=O (some centres undefined)	Rango-impB inh inconclusive
CCOC(=O)C1(CCOc2ccccc2)CCN(Cc2cccn2-c2cccnc2)CC1	none
O=c1[nH]c2ccccc2n1C1CCCCC1	KCNH2 WT inh -84
CCOc1ccc(CNc2ccc3c(c2)ncn3C(C)(C)C)cc1	KCNH2 3.1 inh -110
COc1ccccc1C(=O)OCc1c(F)cccc1Cl	none
CC(C)CN(C(=O)CSc1nc2ccccc2c(=O)n1C)C1CCS(=O)(=O)C1 (centres undefined)	none
Nc1ncnc2c1ncn2[C@@H]1O[C@H](CNS(=O)(=O)c2cc3ccccc3s2)[C@@H](O)[C@H]1O	none
Nc1nc(Br)c2ccccc2c1-c1ccccc1	Rango release inh 13µM, Rango-impB inh inconclusive
O=C(CCCOc1ccc(Cl)cc1Cl)N/N=C/c1ccc(Cl)cc1	none
Nc1cc2[nH]c(=O)c3ccccc3c2cc1Br	none (no result: MmCpn inh)
OC(CN1C2=NCCN2c2ccccc21)c1ccc(Br)cc1 (centres undefined)	KCNH2 3.1 inh -73
CCCCOc1ccc(S(=O)(=O)NC(=O)C2(C)CCN2C(=O)CCc2ccccc2)cc1 (centres undefined)	none (no result: Rango release inh, KCNH2 3.1 inh, MmCpn inh, KCNH2 WT inh, Rango-impB inh)
CN(C)S(=O)(=O)c1cccc(C(=O)NCC(C)(C)CNC(=O)c2cccc(S(=O)(=O)N(C)C)c2)c1	none
CCCn1c(N)c(C(=O)COc2ccc(Br)cc2F)c(=O)n(C)c1=O	MmCpn inh inconclusive
COc1ccc(S(=O)(=O)NCCc2cn3nc(C)c(C)nc3n2)cc1F	Rango release inh inconclusive, Rango-impB inh inconclusive
Cc1cc(C)nc(NC(=O)CSc2nc3ccccc3s2)n1	none
Cc1ccccc1CNC(=O)C1CCCN(c2nnc(C)c3c(C)n(-c4ccccc4)nc23)C1 (centres undefined)	KCNH2 3.1 inh -71
CC(=O)N1CCC(N(CCN2CCOCC2)C(=S)Nc2c(C)cccc2C)CC1	CCT modulator -35, MmCpn inh inconclusive
CC(C)CCn1cnc2c1c(=O)[nH]c(=O)n2Cc1ccccc1	none
CC(C(O)c1ccc(O)cc1)N1CCC(Cc2ccccc2)CC1 (centres undefined)	KCNH2 3.1 inh -88
COc1cccc(-c2nc(CN3CCN(C(=O)c4ccco4)CC3)c(C)o2)c1OC	KCNH2 3.1 inh -90 (no result: Rango release inh, MmCpn inh, Rango-impB inh)
Cc1ccc(N(CC(O)CN2CCCCC2)S(=O)(=O)c2ccccc2[N+](=O)[O-])cc1 (centres undefined)	none
OCC1(CCOc2ccccc2)CCN(C2Cc3ccccc3C2)CC1	KCNH2 3.1 inh -77
O=C(N/N=C/c1cc2c(cc1Br)OCO2)c1ccccn1	none
O=S(=O)(NCC1CCN(c2ccc(S(=O)(=O)N3CCOCC3)cc2)CC1)c1ccccc1	none
CC1(C)Cc2c(C#N)c(SCCOc3ccccc3)nc(N3CCOCC3)c2CO1	KCNH2 3.1 inh -85
CCN(CC)Cc1ccc(NC(=O)c2sc3cc(Cl)ccc3c2Cl)cc1	KCNH2 3.1 inh -95
Cn1c2cc(B(O)O)sc2c2cnn(Cc3c(F)cccc3F)c(=O)c21	none (no result: Rango release inh, CCT modulator, KCNH2 3.1 inh, KCNH2 WT inh, Rango-impB inh)
Cc1ccc2c(c1)N(C(=O)CCC(=O)NCCCN1CCN(C)CC1)CCO2	none
